# KB-V1 cytotox = kills drug-selected multidrug resistant KB-V1 cells. Potency, µM (series often up to 46.1 µM), hits mostly cytotoxic. 400,000 compounds, 3.4% hits. KB-V1 MDR cells viability, CellTiter-Glo, 72 h. AID 1347076; further: nearly all actives have a fitted effect of over 60% in size
#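 Drug-selected KB-V1 cells, grown in DMEM lacking phenol red with 10% FBS, receive compound titrations; after three days at 37 degrees C, surviving cell ATP is quantified by CellTiter-Glo luminescence and responses normalized and curve-fitted.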
# DT40 TDP1 no CPT = qHTS for Inhibitors of human tyrosyl-DNA phosphodiesterase 1 (TDP1): qHTS in cells in absence of CPT; DT40 Tdp1-/- hTDP1 cells, no CPT, ATP luminescence, 48 h; Potency, µM (series often up to 46.2 µM), inactives show top-dose activity change, negative = growth inhibition, most hits filed as inhibitors; 420,000 compounds, 15% hits; AID 686978, 2013; further: nearly all actives have a fitted effect of over 55% in size
#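 Growth kinetics read by CellTiter-Glo luminescence after ≥48 hr at 37 °C. Cells: DT40 Tdp1-/- stably carrying human TDP1, 400 per well, compound exposure in the absence of CPT (DMSO vehicle).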
# KB-3-1 cytotox = kills parental KB-3-1 adenocarcinoma cells; 400,000 compounds, 1.4% hits; KB-3-1 viability, CellTiter-Glo ATP luminescence, 72 h; Potency, µM (series often up to 46.1 µM), usual class: cytotoxic; further: nearly all actives have a fitted effect of over 60% in size
#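 Multi-concentration cytotoxicity screen in KB-3-1 cells grown in DMEM lacking phenol red with 10% FBS. After 72 h at 37 °C with compound, ATP-dependent luminescence was recorded.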
# HT1080-NT tox = kills 2HG-producing HT-1080-NT fibrosarcoma cells | HT-1080-NT fibrosarcoma viability, CellTiter-Glo ATP luminescence, 48 h | 360,000 compounds, 1.6% hits | Potency, µM (doses to about 46.1 µM), for the others: top-dose activity, negative = less viability, usual class: cytotoxic;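 further: NT is the 2HG producing partner of a matched IDH1 knockdown line; 0% = DMSO-treated cells and -100% = media-only wells without cells; nearly all actives have a fitted effect of over 55% in size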
#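 Toxicity toward the 2HG-producing NT line was scored as %Activity, normalised to DMSO and no-cell wells, from CellTiter-Glo luminescence after 48 hours' treatment.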
# TDP1 cell CPT = growth inhibition of DT40 Tdp1-/-;hTDP1 cells with camptothecin (screen for TDP1 inhibitors) | 420,000 compounds, 12% hits | chicken DT40 Tdp1-/-;hTDP1 cells + 20 nM CPT, ATP luminescence, 48 h | AID 686979 | Potency, µM (series often up to 46.2 µM), without a hit: at the highest dose activity change, negative = growth inhibition, usual class: inhibitors; further: nearly all actives have a fitted effect of over 55% in size
#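 Chicken DT40 Tdp1-/- cells complemented with human TDP1, 400 cells/well, exposed to compounds plus 20 nM camptothecin for at least 48 h at 37 C; viability read as ATP content by CellTiter-Glo luminescence.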
# HT1080 IDH1KD tx = toxicity to HT-1080 IDH1 knockdown cells (counter line). HT-1080 IDH1 knockdown viability, ATP luminescence, 48 h. Potency, µM (doses to about 46.1 µM), for the others: top-dose activity, negative = toxicity, usual class: cytotoxic. 360,000 compounds, 2% hits. AID 686971;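 further: 0% = DMSO wells and -100% = cell-free medium wells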
#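 Luminescent ATP read-out (CellTiter-Glo, 10 min at room temperature) after 48 h compound exposure at 37 °C gave viability of IDH1-knockdown HT-1080 cells. Activity was normalised to DMSO and cell-free wells, then fitted as concentration-response curves.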
# Numbers without * were called inactive; i = inactive; ? = inconclusive; . = no result given; ! = a repeat was not active; [ ] = dose if it differs, or a comment. Compounds with a hit are over-represented: about 19% of the library has one in this group of screens. The call rests on the fitted dose curve; in most records, active means well fitted curve in the direction sought with a large enough effect; inconclusive means small, poorly fitted or top-dose-only effect, or another doubt; inactive means no such curve, though single readings can be large; an effect the other way counts as inactive or inconclusive. Unless noted, on the % scale 0 is the no-effect control and ±100 the full control effect; potency means the concentration at half of the fitted maximal effect.
SMILES,KB-V1 cytotox,DT40 TDP1 no CPT,KB-3-1 cytotox,HT1080-NT tox,TDP1 cell CPT,HT1080 IDH1KD tx
COCCCNC(=O)CC1C[C@H](C(=O)N(C(C)C)C(C)C)[C@@]2(C)c3[nH]c4ccc(OC)cc4c3CCN2C1=O (some centres not stated),i,?,i,4.4%,-16.0%,8.2%
CCc1ccccc1NC(=O)Cn1c(=O)ccc2cc(S(=O)(=O)N3CCC(C)CC3)ccc21,i,?,i,.,?,.
Cc1cc(C)n2nc(SCC(=O)N3CCN(c4ccccc4)CC3)nc2n1,11.6µM*,-5.2%,i,10.5%,0.0%,9.0%
COc1ccc(-c2cccc([C@H]3[C@@H]4C=CCC[C@@]4(C)C(=O)N3Cc3ccccc3)c2)cc1,?,16.4µM*,?,?,23.1µM*,?
CC1(C(=O)NS(=O)(=O)c2ccc(C#N)cc2)CCN1C(=O)C1(c2ccc(Cl)cc2)CCC1 (configuration not stated),i,-29.9%,i,0.4%,18.4µM*,0.3%
O=S(=O)(c1ccc(Cl)cc1)N1CCCC1c1nc(-c2cccc(Cl)c2)no1 (configuration not stated),i,?,i,1.3%,23.1µM*,-2.0%
CCCc1cc(CN(C)C(=O)c2ccc(OC3CCN(C(C)=O)CC3)c(OC)c2)[nH]n1,i,-4.2%,i,2.3%,-15.0%,1.9%
CCSc1nnc(NC(=O)NC(CC)(C(F)(F)F)C(F)(F)F)s1,i,14.6µM*,?,18.4µM*,?,?
CCOc1ccc(Cl)cc1S(=O)(=O)N1CCN(c2ccc(C)c(C)c2)CC1,14.6µM*,?,i,2.6%,?,-7.2%
C=CCn1c(Cc2ccc(OC(C)C)c(Cl)c2)nnc1SCC(N)=O,i,-4.8%,i,7.7%,5.7%,1.5%
Cc1sc2nc(CSc3ccccc3)nc(N3CCOCC3)c2c1C,i,?,i,0.2%,?,-6.3%
Cc1ccc(NC(=O)c2cc(NC(=O)c3ccco3)ccc2N2CCOCC2)cc1,i,16.4µM*,i,-2.1%,?,-9.7%
C=CCn1c(CSc2ccc(C)cc2)n[nH]c1=S,i,?,i,-2.3%,-24.3%,6.3%
Cc1cccc(C)c1-n1nnnc1C1(C)CCC(=O)N1Cc1cccs1 (configuration not stated),i,?,i,0.3%,-21.4%,-0.1%
Cc1cccc2sc(NC(=O)C3CCN(S(=O)(=O)c4cc([N+](=O)[O-])ccc4Cl)CC3)nc12,?,16.4µM*,?,-14.4%,18.4µM*,?
Cc1cc(C)cc(NC(=O)CN2C(=O)COc3ccc(S(=O)(=O)Nc4ccccc4)cc32)c1,i,-19.3%,i,.,-24.1%,.
COc1cccc(-n2cc(C(=O)NCCc3ccc(C)cc3)c3ccccc3c2=O)c1,.,10.3µM*,.,.,8.2µM*,.
COc1cc(OC)c(NC(=O)NCc2ccc3c(c2)CCN3C(=O)c2ccccc2)cc1Cl,i,-21.3%,i,.,?,.
O=C(c1ccc(F)cc1)N1CCC(C(=O)N(Cc2ccccc2)c2ccccc2)CC1,i,18.4µM*,i,-5.9%,23.1µM*,2.0%
Cc1ccc(C)c(N2CCN(C(=O)c3cc(S(=O)(=O)N4CCC(C)CC4)cn3C)CC2)c1,?,?,?,.,16.4µM*,.
Cc1ccc(S(=O)(=O)N(C)C)cc1NC(=S)N1CCN(Cc2ccc3c(c2)OCO3)CC1,?,16.4µM*,?,-1.2%,14.6µM*,-0.5%
Cc1nc(-c2ccc(F)cc2)c(CC(=O)N2CCN(S(=O)(=O)c3cccc([N+](=O)[O-])c3)CC2)s1,i,?,i,-4.6%,?,-7.0%
CCOc1ccc(C(=O)NCC(=O)N2CCN(c3ccccc3O)CC2)cc1,i,-8.6%,i,-5.8%,-12.1%,-2.5%
COc1ccc(-c2nnc3sc(-c4ccccc4OC)nn23)cc1,i,?,i,20.2%,-19.6%,9.1%
CC(C)COc1ccc(C(=O)N(Cc2cccc(F)c2)C2CCS(=O)(=O)C2)cc1 (configuration not stated),i,?,i,.,20.6µM*,.
SMILES,KB-V1 cytotox,DT40 TDP1 no CPT,KB-3-1 cytotox,HT1080-NT tox,TDP1 cell CPT,HT1080 IDH1KD tx
CC(c1ccc2ccccc2c1)c1ccccc1C(=O)O (configuration not stated),i,-12.4%,i,-0.8%,1.0%,3.3%
Cn1cnc(S(=O)(=O)N2CCCC(C(=O)NCc3ccc(Cl)cc3)C2)c1 (configuration not stated),.,1.8%,.,.,1.1%,.
COc1ccc(NC2CCCN(C(=O)COc3ccc(Cl)cc3C)C2)cc1OC (configuration not stated),7.31µM*,25.9µM*,i,-4.3%,23.1µM*,-2.3%
O=C(Nc1ncc([N+](=O)[O-])s1)c1ccccc1Br,i,18.4µM*,i,?,20.6µM*,?
O=C(c1ccccn1)N1CCN(c2ccc(C(F)(F)F)cn2)CC1,16.4µM*,?,i,-15.5%,-29.8%,-4.5%
COC(=O)c1ccc2c(=O)[nH]c(CN3c4ccccc4CC3C)nc2c1 (configuration not stated),?,?,i,5.7%,-16.1%,12.7%
COC(=O)c1ccc(OC)c(CSc2nnc(COc3ccc(Cl)cc3)o2)c1,?,-27.2%,i,1.5%,-20.4%,-1.0%
Cc1cc(C)c(NC(=O)C2CCN(c3nc4ccccc4n4cccc34)CC2)c(C)c1,.,?,.,.,-107.4%,.
CC(=O)/C(=N\Nc1ccccc1Cl)Sc1cccc2cccnc12,?,-91.9%,i,20.6µM*,?,?
CCC[N+](CC#Cc1ccccc1)(CCC)CC(=O)c1ccc(Cl)cc1,i,25.9µM*,i,-13.1%,?,-25.3%
Cc1ccc2nc(C)cc(C(=O)N3CCCC(N4CCN(c5ccccc5C)CC4)C3)c2c1 (configuration not stated),.,?,.,-0.2%,14.6µM*,-12.2%
O=C(Cc1cccs1)N(c1ccc(F)cc1)C1(C(=O)NC2CCCCC2)CCCC1,i,23.1µM*,i,-0.3%,?,0.3%
Cc1cc(N2CCN(c3ccccn3)CC2)n2c(nc3ccccc32)c1C#N,i,18.4µM*,i,-6.7%,?,0.0%

# Source: PubChem
